In the library only some 3.5% were active in any assay of this set; here they are far more common.
TWEAK-Fn14 inh: inhibitors of TWEAK-Fn14 interaction signaling; TWEAK-stimulated Fn14 reporter cells, luciferase luminescence, 8 h; inhibition, % at 10 µM; 360,000 compounds, 2% hits; AID 1159606; in the data active means inhibition above about 50%
PPC-1+TRAIL kill: kills PPC-1 cancer cells in the presence of TRAIL. PPC-1 cells + TRAIL, ATPLite viability luminescence. cell killing (% activity), % at 4 µM or 5 µM. 220,000 compounds, 0.41% hits. AID 1443;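 active means cell killing above 50% in the first pass at 4 µM, then a duplicate retest at 5 µM averaging 50% or more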;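 further: plate controls were cells with TRAIL plus DMSO for no effect and medium-only wells lacking cells for full effect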
C8 TRAIL sens: caspase-8 TRAIL sensitization. inhibition (viability loss, TRAIL sensitization), % at 10 µM. NB7+C8 cells + TRAIL, ATPlite viability luminescence. 360,000 compounds, 1% hits. AID 624354;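 active means compounds causing at least 50% loss of cell viability in the single-dose screen, relative to plate controls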
Platelet DG rel: platelet dense granule release activity; inhibition, %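 (compounds screened at 7.5 µM in platelet-rich plasma)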; 300,000 compounds, 0.22% hits; human platelet-rich plasma, SFLLRN dense granule ATP release, luminescence; AID 1663;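 active means mean replicate score, as percent of positive control, at or above 50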
TROY NFkB inh: blocks TROY-dependent signaling in reporter cells; Q293 LMP1-TROYcd NF-kB luciferase reporter, 4 h; inhibition, % at 10 µM; 360,000 compounds, 0.98% hits; AID 1347056;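 active means compounds whose plate-normalised and pattern-corrected inhibition of the luciferase reporter signal at the single screening dose is 50% or more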
HSP90 inh: HSP90 refolding inhibition in rabbit reticulocyte lysate; luciferase refolding luminescence, 3 h; inhibition, % at 5.6 µM; 290,000 compounds, 0.91% hits; AID 1789;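 active means inhibition above the screen-wide mean plus 3 SD, computed separately per campaign, cut at about 16% in these data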;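 further: 0% = DMSO wells and 100% = 60 µM geldanamycin wells; inhibitors lower the luminescence because luciferase stays unfolded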
The depositor's hits bear a star; ? = inconclusive; / = no result shown.

SMILES	TWEAK-Fn14 inh	PPC-1+TRAIL kill	C8 TRAIL sens	Platelet DG rel	TROY NFkB inh	HSP90 inh
CCN(CC)c1ccc(C(=O)Nc2ccccc2)cc1[N+](=O)[O-]	-37	14	5	-2	-3	-5
NC(=O)[C@@H]1CC2(CC(c3cccc(NC(=O)COc4ccc(Cl)cc4)c3)=NO2)CN1C(=O)COc1ccc(Cl)cc1 (some centres undefined)	82*	-9	32	5	46	/
Nc1cccnc1Oc1ccccc1F	9	8	8	3	68*	0
Cc1ccc(-c2cc3ccccc3nc2N2CCOCC2)cc1	11	-3	-14	-3	-37	0
Cc1[nH]c(=O)[nH]c(=O)c1/C=N/NC(=O)CCCCCNC(=O)OC(C)(C)C	0	11	-2	-14	16	-1
Cc1cccc(N2CCN(c3ccc4cc(S(=O)(=O)N5CCCCC5)ccc4n3)CC2)c1C	-2	/	16	-5	8	-10
Cc1ccc(C(=O)N/N=C\c2cccc(OC(=O)c3cccc(F)c3)c2)cn1	23	/	54*	-42	-21	-4
O=[N+]([O-])c1ccc(Sc2nc3ccccc3o2)c([N+](=O)[O-])c1	58*	18	-9	-17	23	2
C=C(C)CSc1nnc2n(Cc3ccccc3)c(=O)c3c4c(sc3n12)CCC4	7	9	85*	1	-6	-3
O=C(Nc1ccc(OCc2ccccc2)cc1)c1ccccc1	-28	-6	-4	12	-45	-2
Cc1ccc(-c2nn3c(C)nnc3s2)cc1NC(=O)c1ccc(-c2cccc(Cl)c2)o1	24	27	7	4	-5	5
CC(=O)N1CCN(c2ccc(NC(=O)c3ccc(F)cc3)cc2)CC1	-10	/	3	1	3	-2
CC(C)c1nnc(NC(=O)CC(=O)Nc2ccccc2C(=O)O)s1	83*	-1	-15	-3	28	5
CNC(=O)COC(=O)c1c2c(nc3ccccc13)CCC2	-6	12	0	1	18	5
Cc1ccccc1NC1=NC(=S)N(c2ccccc2)C12CCCCC2	10	22	1	4	62*	-5
COc1ccc(CC(=O)Nc2cccc(/C(C)=N/NC(=O)C3(C)CC3(Br)Br)c2)cc1 (centres undefined)	0	/	9	-1	9	3
CCC1CCCCN1S(=O)(=O)c1ccc(NC(=O)c2ccncc2)cc1 (centres undefined)	31	/	22	?	26	-1
CCc1nn(C(C)C(=O)N2CCN(c3ccc(OC)cc3)CC2)c(=O)c2cc3occc3n12 (centres undefined)	20	/	21	3	5	-3
O=C(O)c1ccccc1C(=O)Nc1ccc(Oc2cccc3ccccc23)cc1	88*	5	0	4	71*	0
CN1/C(=C\C(=O)c2cccnc2)Sc2ccccc21	-9	16	19	14	-74	3
COC(=O)c1cc(CSc2nc3ccc(C)cc3[nH]2)oc1C	92*	6	2	1	/	12
Cc1ccccc1C(=O)O/N=C(\N)c1ccncc1	-17	13	52*	28	-61	-1
COc1ccc(NC(=O)Nc2nc(C(N)Cc3ccc(C(F)(F)F)cc3)cs2)cc1 (centres undefined)	24	/	48	/	2	/
CCc1ccc2oc(-c3ccc(OC)cc3)cc(=Nc3c(C)n(C)n(-c4ccccc4)c3=O)c2c1	75*	45	20	7	55*	11
O=C1CSc2ccc(C(=O)Nc3cccc(S(=O)(=O)Nc4ccc(Br)cc4)c3)cc2N1	98*	16	32	-7	82*	3
SMILES	TWEAK-Fn14 inh	PPC-1+TRAIL kill	C8 TRAIL sens	Platelet DG rel	TROY NFkB inh	HSP90 inh
CC(NS(=O)(=O)c1ccc(Br)cc1F)[C@H](O)c1ccccc1 (some centres undefined)	-1	/	-20	/	3	/
O=C(O)CCC(=O)Nc1nc2nccc(-c3ccccc3)n2n1	5	19	-44	-1	21	0
CCOc1ccc(Nc2nc3ccccc3n3cnnc23)cc1	87*	-9	13	-12	-7	-4
Cc1cc(N)n(-c2cc(C)c3ccccc3n2)n1	-8	48	60*	10	-43	4
COc1cccc(-c2cc(C(=O)N3CCN(C(=O)c4ccco4)CC3)[nH]n2)c1	-2	/	24	-1	-4	0
O=C(COC(=O)c1cccnc1Cl)NCC1CCCO1 (centres undefined)	-8	31	-8	2	-1	-4
O=C(Nc1nc2ccccc2s1)c1ccccc1	50*	41	49	3	1	9

Bioassay records deposited in PubChem BioAssay by several laboratories.
